ChEMBL document CHEMBL4513216, “Probing the Open Global Health Chemical Diversity Library for Multistage-Active Starting Points for Next-Generation Antimalarials” (ACS Infect Dis, 2020)
Hit rate of the full screen: of about 69,000 compounds, about 8,600 (12%) showed an effect of 50% or more. The list comes from a sample in which strong results are over-represented; it also holds similar structures and randomly drawn compounds.

System: Plasmodium berghei
Test: Screen against P. berghei liver stage (PbLuc), transformed with Luciferase, at 10uM
Type: functional, HepG2
Details: tested at 10 uM

Structure (SMILES) | INHIBITION
Cc1cnn(CC2CN(c3ncnc4[nH]ccc34)CCO2)c1 (stereo not drawn) | 19.4%
COc1ccc(CCNC(=O)CN2CCCC2c2noc(C)n2)cc1 (stereo not drawn) | -3.2%
COc1ccc2nc(NC(=O)c3c(C(=O)O)cnn3C)sc2c1 | 28.7%
Cc1noc(C2CN(S(C)(=O)=O)Cc3ccnn3C2)n1 (stereo not drawn) | 50.7%
COc1ccccc1CC(=O)NCc1ccnc(NC2CC2)c1 | 75.7%
Cn1ccc(C(=O)N2C[C@@H]3OCCN(c4ncccn4)[C@@H]3C2)n1 | 18.4%
Cc1ccc(-c2cc(CNC(=O)N3CCC(O)CC3)on2)cc1 | -25.8%
OC1(Cn2ccc3ncccc32)CCN(Cc2ccccc2F)CC1 | 70.1%
Cn1c(-c2ccc(F)cc2)cn2cc(C(=O)N3CCC(N)C3)nc2c1=O (stereo not drawn) | 24.4%
CCc1ccc(CN2Cc3nccn3CC(Cn3cncn3)C2)o1 (stereo not drawn) | -14.3%
c1cncc(N2CCOCC3(CN(Cc4cccs4)CCO3)C2)c1 (stereo not drawn) | 53.2%
CNc1cc(CNC(=O)c2ccnc(OC)c2)nc(-c2ccncc2)n1 | 32.3%
CCc1cc(=O)[nH]c(-c2ccc(NC(C)COC)nc2)n1 (stereo not drawn) | -10.3%
CCN(CC)CCNC(=O)c1ccc(Cl)c(NS(C)(=O)=O)c1 | 18.6%
Cc1ccc(CN2CCC(O)(Cn3ccc4ncccc43)CC2)o1 | 28%
CSc1nccc(N2CCC3(CCCN(CC4CC4)C3)C2)n1 (stereo not drawn) | -21.9%
Cc1nc2ccccc2n1Cc1cc(C(=O)N(C)C2CCOC2)n[nH]1 (stereo not drawn) | -39.9%
O=C(COCC1CCCO1)N(Cc1cccnc1)c1ccc(F)cc1 (stereo not drawn) | 53.3%
CN(C)C(=O)CNC(=O)c1nc(C2CC2)n(-c2ccccc2Cl)n1 | -20.8%
Cn1ccnc1CN1CCC2(CC1)CCN(c1cncnc1)C2=O | 8.93%

Structure (SMILES) | INHIBITION
Cc1cc(CN2CCCC(Cn3cncn3)C2)on1 (stereo not drawn) | 35.3%
O=C(C[S+]([O-])Cc1cccc(C(F)(F)F)c1)NC1CCCC1 (stereo not drawn) | 21.9%
COc1ccc(CN2C[C@@H]3CN(Cc4ccncc4)C[C@@H]3C2=O)cc1 | -2.35%
O=C([C@H]1COC[C@H]2CN(CC3CCCC3)C[C@H]21)N1CCOCC1 | 11.3%
COc1ccc(CN2CCC3(CC2)CCN(c2cnn(C)c2)C3=O)cc1 | 43.9%
CC(C(=O)NCc1ccc(N2CCCCCC2)nc1)S(C)(=O)=O (stereo not drawn) | -12.2%
Cc1nc(C)n(CC2CN(CCOc3ccccc3F)CCO2)n1 (stereo not drawn) | 53.8%
O=C(Nc1cnccn1)[C@H]1C[C@H]2OCC[C@H]2N(c2ncc(F)cn2)C1 | 60%
Cn1cnc2c1C(COCC1CC1)CN(C(=O)c1cscn1)C2 (stereo not drawn) | 58.8%
O=C1Nc2ccccc2CN(CC=Cc2ccccc2)C12CCNC2 (stereo not drawn) | 35.8%
CCc1ccc(C(=O)Nc2ccc3c(c2)N(C)CCN(C)C3)o1 | 66.9%
CCCn1nc2c(cc1=O)CN(CC(=O)N(C)c1nccs1)CC2 | 9.56%
CC(C)[C@@H]1CN(c2ncc(F)cn2)C[C@H]1NC(=O)N(C)C | 23.4%
CC(=O)Cc1c(C)nn(-c2cncc(N)c2)c1C | 11.5%
Cn1cccc1-c1cc(C(=O)NCCCc2csc(N)n2)[nH]n1 | 35%
Cc1ccccc1C1(CNC(=O)c2cccc(S(C)(=O)=O)c2)CC1 | -8.22%
Cc1ncsc1-c1nnc(C2CCN(Cc3ccc(F)cc3)CC2)o1 | 35.3%
Cc1nc(-c2nc(C(=O)NC3CC3)c3ccccn23)cn1C(C)C | 43%
COCCNC(=O)Nc1cccc(COCCOC(C)C)c1 | 18.6%
Cc1nc(N2CCCN(C(=O)c3ccsc3)CC2)c2cnn(C)c2n1 | 14.4%

Structure (SMILES) | INHIBITION
CCOc1cc(C(=O)n2cccn2)cc(OCC)c1OCC | -30.6%
Cn1nccc1C(=O)N1CCC(c2ncc(Cl)cc2S(C)(=O)=O)CC1 | 30.4%
Cc1ccc2c(c1)OC1(NC2=O)C(=O)N(C)c2ccccc21 (stereo not drawn) | 31.6%
Cc1ncsc1C(=O)N1CCCC(CO)(CC2CC2)C1 (stereo not drawn) | 29.4%
COc1ccc(CNC(=O)CCCc2nnc3ccc(OC)nn23)cc1 | 8.99%
Nc1nccc(C2CCCN(CC3CC3)C2)n1 (stereo not drawn) | 23%
Cc1nn(-c2ncnc3[nH]cnc23)c2c1C(C(C)(C)C)CC(=O)N2 (stereo not drawn) | -4.35%
CCOC(=O)CN1CC(c2nc(-c3ccsc3)no2)C1 | 9.96%
COc1cccc(CC(=O)N2CC[C@H]3[C@@H]2CCC(=O)N3C)c1 | -3.51%
CCC(NCCn1cccn1)C(=O)Nc1cc(C)on1 (stereo not drawn) | 36.5%
CC(C)c1noc(CCC(=O)N2CCN(Cc3ccncc3)CC2)n1 | 37.9%
COc1cccc(C2SCC(=O)Nc3ccsc32)c1 (stereo not drawn) | 3.68%
CC(=O)Nc1ncc(S(=O)(=O)Nc2cccc(O)c2)s1 | 13.5%
Cc1ccc(N2CCC3(CCC(=O)N3Cc3ccncc3)CC2)nn1 | 3.17%
CNc1cncc(C2CCN(C(=O)c3coc(C)n3)CC2)n1 | 58%
O=C(c1cccc(Cl)c1)N1CC[C@H]2[C@H]1CCN2CC1CCOCC1 | 30.1%
CCc1cc(N2CCC(NCCc3ccc(C)o3)CC2)nc(C)n1 | 21.3%
N[C@@H]1CCN(Cc2cc(-c3ccccc3OC(F)(F)F)no2)C[C@H]1O | -48.3%
